Among the data in PubChem BioAssay (NCI) are growth values, retold here.

About 83,000 compounds went through this panel and 20% of them were active in at least one assay; those are over-represented in the sample as a whole.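 Activity criterion: percent growth below 10, measured after cells in 96-well plates were exposed to a single compound concentration for 48 hours.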 Values without a mark were called inactive. Calls of active or inactive are those of the source.

Common to all, as to assay: NCI-60 one-dose screen, 48 h (100 = growth as untreated, 0 = no growth, -100 = all killed)
What all share (conditions): 10 µM unless noted

Assay [1] has as its system NCI-H23 lung.
Assay [2] concerns NCI-H226 lung.
Assay [3] relates to NCI-H322M lung.
For assay [4], the system named is HOP-62 NSCLC.
Assay [5] concerns NCI-H460 lung.
In assay [6] the test system is NCI-H522 lung.
For assay [7], the system named is A549/ATCC NSCLC.
Assay [8] deals with 786-0 renal.
Assay [9] deals with COLO 205 colon.
In assay [10] the test system is HOP-92 NSCLC.

As to `O=c1[nH]c2ccc(Cl)cc2cc1CSc1nccc(-c2ccc(Cl)cc2)n1`, the growth is 53.9% in [1]; 8.77% (active) in [2]; 56.8% in assay [3]; 7.77% (active) in assay [4]; 36.6% in assay [5]; 33.6% in assay [6]. Also, the figures for the growth in assay [7], in assay [8] and in assay [9] were 50.1%, 49.8% and 71.7%, respectively.
`CNC(=O)c1cccc(NC(=O)c2ccc3c(c2)nnn3/C(C#N)=C/c2ccccn2)c1`: the growth in assay [1] was -39.3% (active); in assay [2] it was -97.4% (active); in assay [3], 91.8%; in [4] it was 82.7%; in assay [5] it was 51.5%; in assay [10], -29.5% (active). Besides, the figures for the growth in assay [7], in [8] and in assay [9] were 83.2%, -95.9% (active) and -86.6% (active), respectively.
Consider `O=C(NNc1nc2cc(F)ccc2n2c(CN3CCCCC3)ccc12)c1cnccn1`, for which the growth was -21.3% (active) in [1]; -24.6% (active) in [2]; -7.19% (active) in [3]; -59.2% (active) in assay [4]; -11.7% (active) in [5]; -24.8% (active) in [10]. For the same molecule, the growth was -76.8% (active) in assay [7], -98.3% (active) in assay [8] and -50.5% (active) in assay [9].
As to `O=C(CN1C(=O)/C(=C/c2ccccc2F)SC1=S)N1CCOCC1`, the growth was 89.1% in [1]; 66.5% in assay [2]; 90.3% in [3]; 119% in assay [4]; 102% in assay [5]; -83.2% (active) in [6]. Moreover, the growth was 95.5% in assay [7] and 74.9% in assay [8].
On to `Cc1ccccc1[C@H]1C(C(=O)c2ccc(Cl)cc2)C2(N[C@@H]1c1ccccc1)C(=O)Nc1ccc(Cl)cc12` (stereo not given in full), for which the growth in [1] is -56.2% (active); in assay [2] it was -60.2% (active); in [3] it was 22.1%; in assay [4], -63.7% (active); in [5] it was 1.55% (active); in assay [10], -44.4% (active). Besides, the growth in assay [7] was -29.2% (active); in assay [8], -39.3% (active); in [9] it was -75.7% (active).
Take `CC(=O)OC[C@@]1(C)C2CC[C@]3(C)C(CC=C4C5CC(C)(C)CC[C@]5(C(=O)Nc5ccc(Br)cc5)CC[C@]43C)[C@@]2(C)C[C@@H](OC(C)=O)[C@@H]1OC(C)=O` (stereo not given in full): the growth in assay [1] is 45.6%; in assay [2], 45.2%; in assay [3], 67.9%; in assay [4], 38.5%; in [5], 17%; in assay [10], 54.7%. Further, the figures for the growth in assay [7], in assay [8] and in assay [9] were 38.9%, 51.2% and 43.8%, respectively.
`CC1(c2cc3cc(Br)ccc3oc2=O)NC(=O)c2c(/C=C/C(=O)OC3CC4CCC3(C)C4(C)C)cccc2N1` (stereo not given): the growth in [1] was 79.1%; in [2] it was 75.9%; in assay [3], 81.2%; in assay [4], 92.5%; in assay [5] it was 73.6%; in assay [6] it was 68.3%. For the same molecule, the growth in assay [7] was 54.6%; in assay [8] it was 91.5%.
For the molecule `COc1cccc(-c2nc(Nc3ccc(S(N)(=O)=O)cc3)c3ccccc3n2)c1`, the growth in assay [1] was 37.9%; in assay [2], 25.9%; in assay [3] it was 50.3%; in assay [4], 58.9%; in [5], 18.4%; in assay [6], 23.9%. The growth was 27.7% in [7], 5.42% (active) in assay [8] and 27.8% in assay [9].
For `C/C(=N\N=C\c1cc([N+](=O)[O-])ccc1Cl)c1ccc2c(c1)Nc1ccccc1S2`, the growth in assay [1] is 54.7%; in assay [2], 53%; in assay [3] it was 37.3%; in assay [4], 15.7%; in assay [5] it was 9.18% (active); in assay [10], 54.1%. In addition, the values for the growth in [7], in assay [8] and in assay [9] were 29.3%, 21.1% and 61.3%, respectively.
Take `O=C(O)c1cccc(-c2ccc(/C=N/NC(=O)c3[nH]c4ccc(Br)cc4c3-c3ccccc3)o2)c1`: the growth is 86.5% in [1]; 87.9% in assay [2]; 78.9% in [3]; 68.9% in [4]; 95.3% in assay [5]; 69.1% in [10]. The growth in assay [7] is 100%; in assay [8], 84.6%; in assay [9], 114%.
For `Cn1cc(-c2cc3nc(-c4cn(C)c5ncccc45)cc(N)n3n2)c2ccccc21`, the growth is 55.6% in [1]; -21.6% (active) in [2]; 37% in assay [3]; -13.6% (active) in assay [4]; 3.16% (active) in [5]; -4.18% (active) in [6]. In addition, the results for the growth in [7], in assay [8] and in assay [9] were 15.2%, -52.9% (active) and 3.03% (active), respectively.
For `C/C(=N\N=C1/C(=O)Nc2ccc(Cl)cc21)c1ccc2c(c1)Nc1ccccc1S2`, the growth in assay [1] is -28.2% (active); in [2], 31.3%; in assay [3] it was 28.3%; in assay [4], 19.3%; in [5], -21.9% (active); in [10], -10.5% (active). Further, the figures for the growth in assay [7], in assay [8] and in assay [9] were -6.39% (active), -70% (active) and -41.7% (active), respectively.
On to `CC12CC[C@@H]3[C@]4(C)COC(c5cn[nH]c5-c5ccc(Br)cc5)O[C@@H]4CC[C@@]3(C)[C@@H]1CC(C1=CCOC1=O)O2` (stereo not given in full), for which the growth in assay [1] was 57.3%; in assay [2], 59.7%; in assay [3], 66.1%; in [4], 79.5%; in assay [5], 35.4%; in assay [6], 37.4%. In addition, the growth is 35.5% in [7], 62.3% in [8] and 39% in assay [9].
